# Laboratory results: the supplement of paper PMC9262897, “Low-cost anti-mycobacterial drug discovery using engineered E. coli” (Nature Communications, 2022)
# Structures can show the parent of a compound that is named as a salt. ± gives the standard deviation of the averaged measurements.
# Tested on: E. coli TESEC Mtb Alr
# Experiment: growth (OD600 after 10 h); higher = more growth (less inhibition)
# Details: arabinose 100000 nM; compound 0.1 mM; raw OD600 reference: median of DMSO wells 0.201, cell-free background 0.041
# Procedure: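 TESEC Mtb Alr E. coli, or the Alr+ wild-type control, in 384-well plates with Prestwick library compounds at 0.1 mM and 1% DMSO, across arabinose induction levels of 1E3 to 1E7 nM. Growth is read as OD600 after 10 h at 37 °C in triplicate biological replicates.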
row,Structure (SMILES),growth
1,CN1CCN(CC(=O)N2c3ccccc3C(=O)Nc3cccnc32)CC1 [Pirenzepine dihydrochloride],0.193 ± 0.0071
2,CCCCC(=O)N(Cc1ccc(-c2ccccc2-c2nnn[nH]2)cc1)[C@H](C(=O)O)C(C)C [Valsartan],0.213 ± 0.02
3,CCOc1ccccc1OCC1CNCCO1 (stereo not drawn) [Viloxazine hydrochloride],0.193 ± 0.011
4,Cc1nc2n(c(=O)c1CCN1CCC(c3noc4cc(F)ccc34)CC1)CCCC2 [Risperidone],0.175 ± 0.016
5,C=C1C(=O)O[C@H]2[C@H]1CC/C(C)=C/CC[C@@]1(C)O[C@@H]21 [Parthenolide],0.232 ± 0.014
6,CC(C(O)c1ccc(O)cc1)N1CCC(Cc2ccccc2)CC1 (stereo not drawn) [Ifenprodil tartrate],0.194 ± 0.0092
7,O=C(c1ccc(F)cc1)C1CCN(CCn2c(=O)[nH]c3ccccc3c2=O)CC1 [Ketanserin tartrate hydrate],0.221 ± 0.033
8,COc1cc2nc(N(C)CCCNC(=O)C3CCCO3)nc(N)c2cc1OC (stereo not drawn) [Alfuzosin hydrochloride],0.192 ± 0.027
9,CN(C)C(=O)C(CCN1CCC(O)(c2ccc(Cl)cc2)CC1)(c1ccccc1)c1ccccc1 [Loperamide hydrochloride],0.0412 ± 0.00047
10,CNCCC=C1c2ccccc2C=Cc2ccccc21 [Norcyclobenzaprine],0.157 ± 0.0048
11,O=S(=O)(O)c1cc(O)ccc1O [Ethamsylate],0.206 ± 0.018
12,N[C@@H]1CONC1=O [D-cycloserine],0.277 ± 0.0054
13,Clc1ccc(CO/N=C(\Cn2ccnc2)c2ccc(Cl)cc2Cl)c(Cl)c1 [Oxiconazole Nitrate],0.0581 ± 0.003
14,COc1cc(NS(=O)(=O)c2ccc(N)cc2)ncn1 [Sulfamonomethoxine],0.2 ± 0.0044
15,C[C@@H]1NC(=O)NC1=O [Methylhydantoin-5-(L)],0.182 ± 0.017
16,Cn1c(=O)c2c(ncn2CC(=O)O)n(C)c1=O [Acefylline],0.21 ± 0.0073
17,CCC(=O)O[C@]1(C(=O)SCF)[C@H](C)C[C@H]2[C@@H]3C[C@H](F)C4=CC(=O)C=C[C@]4(C)[C@@]3(F)[C@@H](O)C[C@@]21C [Fluticasone propionate],0.21 ± 0.012

row,Structure (SMILES),growth
1,Cn1c(=O)c2c(ncn2CCO)n(C)c1=O [Etofylline],0.228 ± 0.011
2,CCOC(=O)[C@H](CCc1ccccc1)N[C@@H](C)C(=O)N1CCC[C@H]1C(=O)O [Enalapril maleate],0.231 ± 0.03
3,CCC[C@@H]1C[C@@H](C(=O)N[C@@H]([C@H]2O[C@H](SC)[C@H](O)[C@@H](O)[C@H]2O)[C@@H](C)O)N(C)C1 [Lincomycin hydrochloride],0.113 ± 0.0046
4,CC(C)(C)NC[C@H](O)COc1nsnc1N1CCOCC1 [Timolol maleate salt],0.198 ± 0.0053
5,CC(C)NCC(O)COc1ccc(COCCOC(C)C)cc1 (stereo not drawn) [Bisoprolol fumarate],0.222 ± 0.032
6,c1ccc2c(CC3=NCCN3)cccc2c1 [Naphazoline hydrochloride],0.191 ± 0.019
7,CC(=O)OCC(=O)[C@@]1(O)CC[C@H]2[C@@H]3CCC4=CC(=O)CC[C@]4(C)[C@@]3(F)[C@@H](O)C[C@@]21C [Fludrocortisone acetate],0.141 ± 0.0083
8,O=P(O)(O)C(O)(Cn1ccnc1)P(=O)(O)O [Zoledronic acid hydrate],0.192 ± 0.022
9,Cc1c(N(C)C)c(=O)n(-c2ccccc2)n1C [Amidopyrine],0.225 ± 0.02
10,C=C1/C(=C\C=C2/CCC[C@]3(C)[C@@H]([C@H](C)/C=C/[C@@H](O)C4CC4)CC[C@@H]23)C[C@@H](O)C[C@@H]1O [Calcipotriene],0.0504 ± 0.0018
11,NS(=O)(=O)c1cc2c(cc1Cl)N=CNS2(=O)=O [Chlorothiazide],0.212 ± 0.021
12,CN(C)CCc1c[nH]c2ccc(Cn3cncn3)cc12 [Rizatriptan benzoate],0.198 ± 0.0062
13,Nc1ncn(C2OC(CO)C(O)C2O)c(=O)n1 (stereo not drawn) [Azacytidine-5],0.113 ± 0.0011
14,CC(=O)N[C@@H](CC(=O)N[C@@H](CCC(=O)O)C(=O)O)C(=O)O [Spaglumic acid],0.197 ± 0.0095
15,Cc1c(NC(=O)c2cccnc2)c(=O)n(-c2ccccc2)n1C [Nifenazone],0.212 ± 0.024
16,Cc1ccnc2c1NC(=O)c1cccnc1N2C1CC1 [Nevirapine],0.212 ± 0.0063
17,CC(C)NCC(O)COc1ccc(CCOCC2CC2)cc1 (stereo not drawn) [Betaxolol hydrochloride],0.232 ± 0.034

# Same assay, conditions: arabinose 1000000 nM; compound 0.1 mM; raw OD600 reference: median of DMSO wells 0.193, cell-free background 0.041
row,Structure (SMILES),growth
1,CCCCN(CCCC)CCC(O)c1cc2c(Cl)cc(Cl)cc2c2cc(C(F)(F)F)ccc12 (stereo not drawn) [Halofantrine hydrochloride],0.18 ± 0.0064
2,CO[C@@H]1[C@@H](O[C@@H]2O[C@H](C)[C@@H](O[C@H]3C[C@@](C)(O)[C@@H](OC(=O)CC(C)C)[C@H](C)O3)[C@H](N(C)C)[C@H]2O)[C@@H](CC=O)C[C@@H](C)[C@@H](O)/C=C/C=C/C[C@@H](C)OC(=O)C[C@H]1OC(C)=O [Josamycin],0.04073 ± 0.00029
3,Cc1ccccc1C(OCCN(C)C)c1ccccc1 (stereo not drawn) [Orphenadrine hydrochloride],0.148 ± 0.0039
4,O=C(NCC1CCCCN1)c1cc(OCC(F)(F)F)ccc1OCC(F)(F)F (stereo not drawn) [Flecainide acetate],0.168 ± 0.0038
5,C[C@]12CC[C@@H]3c4ccc(O)cc4C[C@@H](CCCCCCCCC[S+]([O-])CCCC(F)(F)C(F)(F)F)[C@H]3[C@@H]1CC[C@@H]2O (stereo partly drawn) [Fulvestrant],0.179 ± 0.012
6,CN1CCN(CC(=O)N2c3ccccc3C(=O)Nc3cccnc32)CC1 [Pirenzepine dihydrochloride],0.177 ± 0.0037
7,CCCCC(=O)N(Cc1ccc(-c2ccccc2-c2nnn[nH]2)cc1)[C@H](C(=O)O)C(C)C [Valsartan],0.193 ± 0.014
8,CCOc1ccccc1OCC1CNCCO1 (stereo not drawn) [Viloxazine hydrochloride],0.196 ± 0.01
9,Cc1nc2n(c(=O)c1CCN1CCC(c3noc4cc(F)ccc34)CC1)CCCC2 [Risperidone],0.18 ± 0.0097
10,C=C1C(=O)O[C@H]2[C@H]1CC/C(C)=C/CC[C@@]1(C)O[C@@H]21 [Parthenolide],0.185 ± 0.0044
11,CC(C(O)c1ccc(O)cc1)N1CCC(Cc2ccccc2)CC1 (stereo not drawn) [Ifenprodil tartrate],0.143 ± 0.0037
12,O=C(c1ccc(F)cc1)C1CCN(CCn2c(=O)[nH]c3ccccc3c2=O)CC1 [Ketanserin tartrate hydrate],0.132 ± 0.0046
13,COc1cc2nc(N(C)CCCNC(=O)C3CCCO3)nc(N)c2cc1OC (stereo not drawn) [Alfuzosin hydrochloride],0.142 ± 0.008
14,CN(C)C(=O)C(CCN1CCC(O)(c2ccc(Cl)cc2)CC1)(c1ccccc1)c1ccccc1 [Loperamide hydrochloride],0.0404 ± 0.0001
15,CNCCC=C1c2ccccc2C=Cc2ccccc21 [Norcyclobenzaprine],0.0991 ± 0.0027
16,O=S(=O)(O)c1cc(O)ccc1O [Ethamsylate],0.182 ± 0.0086
17,N[C@@H]1CONC1=O [D-cycloserine],0.155 ± 0.0017
18,Clc1ccc(CO/N=C(\Cn2ccnc2)c2ccc(Cl)cc2Cl)c(Cl)c1 [Oxiconazole Nitrate],0.0621 ± 0.0011
19,COc1cc(NS(=O)(=O)c2ccc(N)cc2)ncn1 [Sulfamonomethoxine],0.1141 ± 0.00026
20,C[C@@H]1NC(=O)NC1=O [Methylhydantoin-5-(L)],0.186 ± 0.0047

row,Structure (SMILES),growth
1,Cn1c(=O)c2c(ncn2CC(=O)O)n(C)c1=O [Acefylline],0.191 ± 0.0048
2,CCC(=O)O[C@]1(C(=O)SCF)[C@H](C)C[C@H]2[C@@H]3C[C@H](F)C4=CC(=O)C=C[C@]4(C)[C@@]3(F)[C@@H](O)C[C@@]21C [Fluticasone propionate],0.201 ± 0.013
3,Cn1c(=O)c2c(ncn2CCO)n(C)c1=O [Etofylline],0.195 ± 0.0066
4,CCOC(=O)[C@H](CCc1ccccc1)N[C@@H](C)C(=O)N1CCC[C@H]1C(=O)O [Enalapril maleate],0.174 ± 0.0046
5,CCC[C@@H]1C[C@@H](C(=O)N[C@@H]([C@H]2O[C@H](SC)[C@H](O)[C@@H](O)[C@H]2O)[C@@H](C)O)N(C)C1 [Lincomycin hydrochloride],0.0692 ± 0.0033
6,CC(C)(C)NC[C@H](O)COc1nsnc1N1CCOCC1 [Timolol maleate salt],0.172 ± 0.0044
7,CC(C)NCC(O)COc1ccc(COCCOC(C)C)cc1 (stereo not drawn) [Bisoprolol fumarate],0.192 ± 0.0099
8,c1ccc2c(CC3=NCCN3)cccc2c1 [Naphazoline hydrochloride],0.189 ± 0.0029
9,CC(=O)OCC(=O)[C@@]1(O)CC[C@H]2[C@@H]3CCC4=CC(=O)CC[C@]4(C)[C@@]3(F)[C@@H](O)C[C@@]21C [Fludrocortisone acetate],0.1074 ± 0.0007
10,O=P(O)(O)C(O)(Cn1ccnc1)P(=O)(O)O [Zoledronic acid hydrate],0.211 ± 0.0037
11,Cc1c(N(C)C)c(=O)n(-c2ccccc2)n1C [Amidopyrine],0.184 ± 0.0082
12,C=C1/C(=C\C=C2/CCC[C@]3(C)[C@@H]([C@H](C)/C=C/[C@@H](O)C4CC4)CC[C@@H]23)C[C@@H](O)C[C@@H]1O [Calcipotriene],0.0524 ± 0.0013
13,NS(=O)(=O)c1cc2c(cc1Cl)N=CNS2(=O)=O [Chlorothiazide],0.183 ± 0.0053
14,CN(C)CCc1c[nH]c2ccc(Cn3cncn3)cc12 [Rizatriptan benzoate],0.213 ± 0.022
15,Nc1ncn(C2OC(CO)C(O)C2O)c(=O)n1 (stereo not drawn) [Azacytidine-5],0.0465 ± 0.00069
16,CC(=O)N[C@@H](CC(=O)N[C@@H](CCC(=O)O)C(=O)O)C(=O)O [Spaglumic acid],0.198 ± 0.0026
17,Cc1c(NC(=O)c2cccnc2)c(=O)n(-c2ccccc2)n1C [Nifenazone],0.183 ± 0.0036
18,Cc1ccnc2c1NC(=O)c1cccnc1N2C1CC1 [Nevirapine],0.203 ± 0.0086
19,CC(C)NCC(O)COc1ccc(CCOCC2CC2)cc1 (stereo not drawn) [Betaxolol hydrochloride],0.179 ± 0.014
